From PubChem
Shown are actives, neighbours in structure and some others; about 0.49% of the full set was active somewhere.
Vif-APOBEC3G blk – inhibitors of Vif-APOBEC3G interaction; Q9HC16; HeLa A3G-eYFP + Vif (tagged APOBEC3G with the HIV-1 protein that degrades it), YFP fluorescence, overnight; Potency, µM (titrated, usually from 46.1 µM), for inactives: top-dose activity, negative = active, most hits filed as inhibitors; actives 0.076% (n = 410,000); further: potency means the concentration at half of the fitted maximal effect; on the % scale 0 is the no-effect control and ±100 the full control effect; nearly all actives have a fitted effect of over 60% in size
Target sequence (Q9HC16 whole entry, looked up): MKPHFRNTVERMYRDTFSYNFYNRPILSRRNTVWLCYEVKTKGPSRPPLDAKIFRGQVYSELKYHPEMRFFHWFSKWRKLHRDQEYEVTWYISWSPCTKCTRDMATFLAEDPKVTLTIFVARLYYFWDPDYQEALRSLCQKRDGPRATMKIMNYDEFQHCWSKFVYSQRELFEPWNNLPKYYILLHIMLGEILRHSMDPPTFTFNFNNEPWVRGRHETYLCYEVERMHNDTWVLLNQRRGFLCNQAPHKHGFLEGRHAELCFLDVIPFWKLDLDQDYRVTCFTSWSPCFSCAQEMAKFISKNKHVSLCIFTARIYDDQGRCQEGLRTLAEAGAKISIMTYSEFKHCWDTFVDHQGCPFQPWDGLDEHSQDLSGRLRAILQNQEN
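Read-out is eYFP fluorescence (Ex 488/Em 500-530) from Vif-expressing HeLa A3G-eYFP cells; more signal means A3G escaped Vif-mediated degradation. Cells plated overnight, compound pinned in, incubated overnight at 37 deg C.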
Vif-A3F inh – inhibitors of Vif-A3F interaction | actives 0.2% (n = 390,000) | AID 602313 | HeLa A3F-eYFP + Vif (tagged APOBEC3F with the HIV-1 protein that degrades it), YFP fluorescence increase | Potency, µM (highest dose often 46.1 µM), without a hit: at the top dose activity, negative = active; further: potency means the concentration at half of the fitted maximal effect; % of control where 0% means no effect; nearly all actives have a fitted effect of over 65% in size
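HeLa cells stably expressing Vif plus C-terminally eYFP-tagged A3F were seeded, incubated overnight at 37 deg C, dosed with compound, incubated overnight again at 37 deg C. Yellow fluorescence (Ex 488/Em 500-530) reported blocked Vif-mediated A3F-eYFP degradation.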
LDHA block – blocks human lactate dehydrogenase A | activity change, % (values are at about 110 or 230 µM) | purified LDHA, NADH/diaphorase-resazurin fluorescence; active compounds read low | AID 1347041 | actives 0.15% (n = 480,000) | P00338; in the data active means activity change below about -30%; inconclusive means mostly about -25% to -30%;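 further: plate controls were DMSO wells for no effect and wells without enzyme for full effect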
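Enzyme activity of human lactate dehydrogenase 5 (2 nM; 0.06 mM NADH, 0.2 mM pyruvate, 5 min, RT) is measured via a resazurin/diaphorase fluorescence readout of residual NADH.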
mIDH1 inhibitor – inhibitors of human mutant IDH1 R132H; O75874; IDH1-R132H enzyme, NADPH consumption, diaphorase/resazurin fluorescence; Potency, µM (doses to about 76.6 µM), inactives show at the top dose activity change, negative = inhibition, most hits filed as inhibitors; actives 0.093% (n = 390,000); further: potency means the concentration at half of the fitted maximal effect; on the % scale 0 is the no-effect control and ±100 the full control effect; nearly all actives have a fitted effect of over 65% in size
Target sequence (O75874 whole entry R132H, stated change not applied): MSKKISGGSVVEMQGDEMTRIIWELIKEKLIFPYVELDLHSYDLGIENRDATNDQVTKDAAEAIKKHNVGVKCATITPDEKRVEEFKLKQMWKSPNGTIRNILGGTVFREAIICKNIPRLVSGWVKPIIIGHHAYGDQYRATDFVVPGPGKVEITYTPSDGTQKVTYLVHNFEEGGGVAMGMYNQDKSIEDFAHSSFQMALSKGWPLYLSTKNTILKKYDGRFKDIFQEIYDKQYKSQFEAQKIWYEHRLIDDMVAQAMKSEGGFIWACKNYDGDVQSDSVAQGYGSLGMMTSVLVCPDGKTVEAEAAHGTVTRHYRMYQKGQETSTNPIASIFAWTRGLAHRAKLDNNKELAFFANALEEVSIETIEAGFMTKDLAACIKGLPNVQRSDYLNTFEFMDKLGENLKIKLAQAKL
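IDH1-R132H (0.5 ug/mL dispensed) in pH 7.5 Tris buffer was preincubated 30 min with compound, then given a substrate mix of 0.016 mM NADPH and 2 mM alpha-KG for 80 min at room temperature; remaining NADPH was read by diaphorase/resazurin fluorescence.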
Pin1 inhibitor – human Pin1 inhibition; Q13526; Pin1 FP peptide displacement, HiFluor488, 10 min; Potency, µM (highest dose often 115 µM), for the others: top-dose activity, negative = inhibition, hits mostly inhibitors; actives 0.009% (n = 390,000); AID 504891; active means well fitted inhibition curve with a large enough effect in the polarisation, with a control signal flat, not every such curve was filed as active; inconclusive means small, poorly fitted or top-dose-only effect, or effect the other way, or a change in a side signal; inactive means no such curve, though single readings can be large or run the other way; the % refers to the polarisation; further: potency means the concentration at half of the fitted maximal effect; on the % scale 0 is the no-effect control and ±100 the full control effect
Tb PGK inh – T. brucei PGK inhibition; P07378; PGK/GAPDH coupled, Kinase-Glo luminescence, 60 min; Potency, µM (top dose mostly 57.5 µM), for inactives: top-dose activity change, negative = inhibition, hits mostly inhibitors; actives 0.043% (n = 380,000); AID 602233; further: potency means the concentration at half of the fitted maximal effect; on the % scale 0 is the no-effect control and ±100 the full control effect; nearly all actives have a fitted effect of over 60% in size
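Luminescent ATP detection (Kinase-Glo Plus) follows a 60-minute room-temperature incubation, with wells lacking PGK as controls. Buffer: 100 mM TEA (pH 7.6), 5 mM MgCl2, 0.01% Tween-20. Coupling enzyme GAPDH (100 nM final) supplies unstable 1,3-BPG in-well.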
Resorufin autofl – interferes with resorufin fluorescence in IDH1 counter-screen | shares compounds with mIDH1 inhibitor | Resorufin detection reagent fluorescence interference, cell-free | inhibition of signal, % at 51.2 µM | 750 tested, under 10 active | AID 623980;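 further: 0% = wells with normal resorufin and full inhibition = wells lacking resorufin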
WT IDH1 inh – selectivity of mutant IDH1 inhibitors: human wild-type IDH1; AID 623995; actives 9% (n = 750); shares compounds with mIDH1 inhibitor; Potency, µM (titrated, usually from 115 µM), for inactives: top-dose activity change, negative = inhibition, usual class: inhibitors; WT IDH1 enzyme, NADPH diaphorase/resazurin fluorescence;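 further: potency means the concentration at half of the fitted maximal effect; 0% = full WT IDH1 enzyme control and full inhibition = no enzyme wells; nearly all actives have a fitted effect of over 55% in size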
Target sequence (O75874 whole entry, looked up): as the sequence (O75874 whole entry R132H, stated change not applied) above, with H132R counted along it
mIDH1 confirm – inhibits human mutant IDH1 enzyme in cherrypick confirmation; actives 83% (n = 750); IDH1 R132H enzyme, NADPH diaphorase/resazurin fluorescence; shares compounds with mIDH1 inhibitor; Potency, µM (series often up to 76.6 µM), inactives show top-dose activity change, negative = inhibition, hits mostly inhibitors; AID 624002; further: potency means the concentration at half of the fitted maximal effect; nearly all actives have a fitted effect of over 50% in size
Numbers without * were called inactive; i = inactive; ? = inconclusive; · = not tested or not shown. Unless noted, the call rests on the fitted dose curve; in most records, active means well fitted curve in the direction sought with a large enough effect; inconclusive means small, poorly fitted or top-dose-only effect, or another doubt; inactive means no such curve, though single readings can be large; an effect the other way counts as inactive or inconclusive.

SMILES | Vif-APOBEC3G blk | Vif-A3F inh | LDHA block | mIDH1 inhibitor | Pin1 inhibitor | Tb PGK inh | Resorufin autofl | WT IDH1 inh | mIDH1 confirm
COc1ccc(N(C(=O)/C=C\C(=O)Nc2ccc(Cl)cc2)C(C(=O)NCc2ccco2)c2ccc(C)cc2)cc1 (configuration not stated) | -8.1% | 8.5% | -1.0 | ? | 14.2% | i | 0.0 | 3.5% | -10.9%
CC(C)COc1ccc(C(=O)N/C(=C\c2cccc([N+](=O)[O-])c2)C(=O)O)cc1 | 0.0% | -1.7% | -6.5 | -1.7% | · | i | · | · | ·
CCNc1c(NS(=O)(=O)c2ccc(OCC)cc2)c(=O)oc2ccccc12 | · | · | -0.6 | · | · | · | · | · | ·
Cc1ccc(N(C(=O)C(F)(F)F)C(C(=O)NC2CCCCC2)c2cccs2)cc1 (configuration not stated) | -10.0% | -12.8% | -4.2 | ? | 1.5% | 2.4% | 0.0 | -7.6% | 11.2µM*
CC(=O)c1cccc(N(C(=O)CS(=O)CC(=O)Nc2ccc(F)cc2)C(C(=O)NC2CCCCC2)c2ccc(C)o2)c1 (configuration not stated) | 0.0% | -7.7% | -9.9 | ? | -5.8% | -6.9% | -0.5 | 1.4% | 15.8µM*
Cc1ccc(C2C(C#N)=C3N=C(N)c4ccccc4N3C3=C2C(=O)CCC3)cc1 (configuration not stated) | -12.2% | 1.3% | 4.4 | -9.0% | 1.1% | 6.6% | · | · | ·
Cc1cc(SCC(=O)c2ccc(F)cc2)nc2ccccc12 | · | · | -3.9 | · | · | · | · | · | ·
Cc1ccc(CNC(=O)c2ccc(CSCc3c(F)cccc3Cl)o2)cc1 | -12.9% | -0.3% | -2.2 | 39.8µM* | 8.3% | i | 4.4 | -1.3% | -0.2%
COc1cc(C2c3c(-c4ccccc4O)n[nH]c3C(=O)N2Cc2ccco2)ccc1OCC(C)C (configuration not stated) | -9.0% | 2.4% | 9.1 | ? | 10.2% | -3.8% | 0.7 | -19.3% | 20µM*
CC(=O)Oc1cc(O)c2c(c1)OC(c1ccc(OC(C)=O)c(OC(C)=O)c1)C(OC(C)=O)C2=O (configuration not stated) | -0.4% | 0.5% | 0.9 | 52.1µM* | 8.5% | 4.1% | 1.9 | 0.8% | ?
O=C(O)CSCc1ccc(F)cc1 | · | · | -4.8 | · | · | · | · | · | ·
Cc1ccc([C@H]2C[C@@H](n3cc(-c4ccc(F)cc4)nn3)[C@H](O)CN2Cc2cccs2)cc1 | -20.8% | -22.8% | 0.3 | 8.9% | · | -2.7% | · | · | ·
O=C(Nc1ncn(Cc2cccc(C(F)(F)F)c2)n1)c1ccn(COc2ccc(Cl)cc2)n1 | · | · | -0.2 | · | · | · | · | · | ·
COc1ccc2c3c([nH]c2c1)C1CC2C(CC(O)C(OC)C2C(=O)O)CN1CC3 (configuration not stated) | -2.2% | -6.2% | 6.1 | 3.0% | ? | -3.4% | · | · | ·
Cc1ccc(S(=O)(=O)/C(C#N)=C/c2c(N3CCC(C(N)=O)CC3)nc3c(C)cccn3c2=O)cc1 | -0.2% | -0.2% | 4.5 | ? | ? | -3.1% | · | · | ·
COc1cccc(/C=c2\s/c(=C/C(=O)c3ccc(C)cc3)[nH]c2=O)c1OC | -12.8% | ? | -3.0 | 5.7% | 23.8% | -1.3% | · | · | ·
Cc1ccccc1N1CC(=O)N(c2ccccc2C)CC1=O | 0.8% | 1.9% | -2.8 | -0.1% | -1.1% | -0.3% | · | · | ·
CCOc1ccc2c(=O)c(Oc3ccccc3)c(C(F)(F)F)oc2c1 | · | · | -8.3 | · | · | · | · | · | ·
CCc1cccc(NC(=O)c2ncoc2-c2cccc(Cl)c2)c1 | · | · | -1.7 | · | · | · | · | · | ·
O=C(NC1CCCCC1)C(c1ccncc1)N(C(=O)c1ccco1)c1ccc(F)cc1 (configuration not stated) | 2.3% | -8.6% | 0.5 | ? | 0.5% | 2.4% | 1.2 | -1.0% | 39.8µM*
Cc1ccc(Nc2nc3ccccc3nc2NS(=O)(=O)c2ccccc2)cc1F | · | · | 4.9 | · | · | · | · | · | ·
Cc1cccc2c1c1ccc3c(c1n2C)C(=O)C=CC3=O | -21.0% | ? | 2.3 | 39.8µM* | ? | -7.9% | 0.2 | 116.8% | 25.1µM*
COc1ccc(Cl)cc1-n1c(=S)sc2c(=O)[nH]c(SCC(=O)NCCC(C)C)nc21 | 0.1% | 9.0% | -3.4 | 36.9µM* | -5.2% | i | 3.0 | 6.6% | 11.2µM*
Cn1nnnc1SCc1nc2scc(-c3ccccc3)c2c(=O)[nH]1 | -0.1% | 2.6% | -1.1 | 1.7% | 36.7% | -10.4% | · | · | ·
O=C(O)CNC(=O)Cn1ccc2ccc(OCc3ccccc3)cc21 | · | · | 7.0 | · | · | · | · | · | ·
SMILES | Vif-APOBEC3G blk | Vif-A3F inh | LDHA block | mIDH1 inhibitor | Pin1 inhibitor | Tb PGK inh | Resorufin autofl | WT IDH1 inh | mIDH1 confirm
Cc1cccc(N=C2NN=C(c3c[nH]c(C(=O)N4CCCC4)c3)CS2)c1 | · | · | 1.3 | · | · | · | · | · | ·
O=C1C(Cl)=C(Nc2ccccc2O)C(=O)N1c1ccccc1 | -10.4% | 0.8% | 23.5 | 4.5% | 5.2% | -2.3% | · | · | ·
Cc1ccc(N2C(=O)CCSC23C(=O)N(Cc2ccccc2)c2ccccc23)cc1F (configuration not stated) | -4.3% | -16.9% | -5.4 | 22.4µM* | -2.5% | -3.3% | -6.8 | -18.1% | 25.1µM*
CN(CCC#N)c1ccc(/C=C(\C#N)c2ccccn2)cc1 | -0.6% | -3.1% | -0.1 | 2.4% | 38.4% | -6.0% | · | · | ·
N#C/C(=C\c1ccc(OCc2ccc(C#N)cc2)cc1)c1nc2ccccc2[nH]1 | · | · | 1.5 | · | · | · | · | · | ·
Cc1ccc2c(CN3CCc4cc(S(N)(=O)=O)ccc43)cc(=O)oc2c1 | · | · | 2.3 | · | · | · | · | · | ·
